# Laboratory results published in the supplement of paper PMC4723716.
# Test system: Plasmodium falciparum NF54 gametocytes
# Assay: viability index relative to DMSO control (fraction); higher = less gametocyte killing
# Conditions: 12.5 µM, incubation time: 72 h
# Summary of the method: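 In 384-well plates, compound at 12.5 µM was incubated for 72 hr at 37°C under low oxygen with P. falciparum NF54 gametocytes of each stage (I–V) at 0.50% gametocytemia and 1.25% hematocrit in 40 µl of serum-containing medium. Staining used 5 µl of 5 µM MitoTracker Red CMXRos for 20 min, then 5 µl was moved into 40 µl of 500 nM dye in serum-free medium and imaged after 30 min. Dividing the gametocyte particle count by the plate mean of solvent-only wells gave the viability index.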
# [1] = gametocyte stage: Stage I viability index
# [2] = gametocyte stage: Stage II viability index
# [3] = gametocyte stage: Stage III viability index
# [4] = gametocyte stage: Stage IV viability index
# [5] = gametocyte stage: Stage V viability index
SMILES,viability index [1],viability index [2],viability index [3],viability index [4],viability index [5]
Cc1cc(Nc2cccc(F)c2)nc(NCc2ccccc2)n1,0.0365,0.436,0.825,1.01,0.429
COc1cc2c3cc1Oc1c(OC)c(OC)cc4c1C(Cc1ccc(O)c(c1)Oc1ccc(cc1)CC3N(C)CC2)N(C)CC4 (stereo not given),0.25,0.465,0.592,0.528,0.468
Cc1sc(NC(=O)c2ccccc2)c(C(c2cccs2)N2CCN(c3ccccc3)CC2)c1C (stereo not given),1,0.74,0.905,0.753,0.545
Oc1ccc2ccccc2c1CNc1nc2ccccc2[nH]1,0.0376,0.182,0.512,0.462,0.273
O=C1c2ccccc2C2=Nc3ccccc3SC(c3cccc(F)c3)C12 (stereo not given),0.857,0.869,0.868,0.75,0.844
COc1ccc(OC)c(C2C3=C(CC(C)(C)CC3=O)N(c3ccc(Cl)c(Cl)c3)C3=C2C(=O)CC(C)(C)C3)c1,0.713,0.88,0.807,0.807,0.623
O=C(CCc1ccccc1)c1ccccc1OCC(O)CN1CCCCC1 (stereo not given),0.00787,0.0616,0.36,0.465,0.39
CCN1CCN(Cc2ccc(NC(=O)c3cc4ccc5cccnc5c4[nH]3)cc2)CC1,0.834,0.845,1.09,0.997,1.02
O=C(NNc1cc(N2CCCC2)nc(N2CCCC2)n1)c1ccccc1,0,0.00749,0.275,0.516,0.377
COc1cc(C(=O)Nc2nc3c(cc4c5c(cccc53)CC4)s2)cc(OC)c1OC,0.18,0.5,1.04,0.775,0.818
Cc1[nH]c(-c2ccc(F)cc2)cc1C(=O)NC1CCN(Cc2ccccc2)CC1,0.131,0.502,0.744,0.881,1.09
OC(CNC1CCCC1)Cn1c2ccccc2c2ccccc21 (stereo not given),0.0475,0.0783,0.181,0.286,0.22
Cc1cc(NCCN2CCCCC2)c2ccc3ccccc3c2n1,0.0508,0.404,0.536,0.495,0.132
COc1ccc(C2N(C)c3ccccc3N2C)cc1,0.939,0.93,1.01,0.964,1.07
CC(=O)Nc1nnc(SCc2c(C)cc(C(C)(C)C)cc2C)s1,0.854,0.701,0.894,0.793,0.912
COc1ccc2c(c1OC)C(=O)N1c3ccccc3N=C(c3ccc(C)cc3)CC21 (stereo not given),0.899,0.674,0.951,0.94,0.987
Cc1cc(N2CCCC2)nc(Nc2ccc(NC(=O)CCc3ccccc3)cc2)n1,0.0734,0.0508,0.261,0.345,0.13
CC(C)(C)c1ccc(C2CC3=Nc4ccccc4N(C(=O)c4ccccc4Cl)C(c4ccc(F)cc4)C3=C(O)C2)cc1 (stereo not given),0.278,0.223,0.472,0.503,0.429
CC(C)(C)CC(C)(C)NCC(O)COc1ccc2c(c1)CCC2 (stereo not given),0.221,0.273,0.615,0.666,0.462
CCC(C)NCC(O)(c1ccc(Cl)cc1)c1ccc(Cl)cc1 (stereo not given),0.0354,0.0657,0.378,0.584,0.615

SMILES,viability index [1],viability index [2],viability index [3],viability index [4],viability index [5]
CCOC(=O)c1c(NC(=O)c2ccccc2)sc2c(O)c(CN(CC)CC)ccc12,0.0641,0.129,0.32,0.517,0.407
CC(O)(c1ccc(Cl)cc1)C(CN1CCCCC1)c1ccccc1 (stereo not given),0.115,0.32,0.809,0.818,0.802
O=C(Nc1cccc(-c2nc3ccccc3[nH]2)c1)c1cccc(NC(=O)c2ccco2)c1,0.424,0.771,1.01,0.857,0.868
Cc1cc(=O)oc2c1ccc1oc(C(=O)c3ccccc3)c(C)c12,0.948,1,0.867,0.972,1.01
CCCCCCc1cc2cc(-c3nc4ccccc4[nH]3)c(=Nc3ccccc3C)oc2cc1O,0.0472,0.138,0.501,0.601,0.506
COc1cccc(C(=O)NC(c2ccc(C)cc2)c2cc(Cl)c3cccnc3c2O)c1 (stereo not given),0.116,0.0583,0.0814,0.247,0.039
COc1cc(OC)c(N(C)C(=O)c2cc3c(s2)-c2ccccc2S(=O)(=O)C3)cc1Cl,0.00884,0.00676,0.0212,0.131,0.022
Cc1ccc(-c2cc3c(SCC(=O)Nc4cc(C(F)(F)F)ccc4Cl)nccn3n2)cc1,1.03,0.896,1.11,0.921,0.791
O=C(Nc1ccccc1O)c1ccc(Oc2cccc(C(=O)Nc3ccccc3O)c2)cc1,0.00331,0.161,0.434,0.456,0.462
CCOc1cccc2sc(N(Cc3cccnc3)C(=O)C3CCCCC3)nc12,0.478,0.691,1.09,0.951,0.989
O=C1CC(O)(C(F)(F)C(F)(F)F)Oc2ccccc21 (stereo not given),1.22,0.957,1.2,1.19,0.813
COc1cccc(-c2nn(C)c3sc(C(=O)NCCN4CCN(c5ccccc5F)CC4)cc23)c1,0.0431,0.436,0.777,0.836,0.835
Oc1c2c(nc3cc(-c4ccccc4)nn13)CCCC2,1.07,0.786,1.07,0.878,0.879
Nc1ccn(C2O[C@H](CO)[C@@H](O)[C@H]2O)c(=O)n1 (stereo not given in full),0.976,1.14,0.955,1.07,1.1
COc1ccc(Nc2cc(C)nc(NCc3ccccc3)n2)cc1,0.0594,0.319,0.487,0.589,0.481
O=C(Nc1ccc(Cl)cc1)N1CCN(c2ccc3nncn3n2)CC1,0.865,1.02,1.15,1.14,1.11
CC1CC(C)CN(C(=O)c2ccc(Cl)cc2Cl)C1 (stereo not given),0.95,0.871,0.962,0.951,1.01
COc1ccccc1C(=O)ON=C(N)Cc1cccc2ccccc12,0.0446,0.121,0.299,0.373,0.195
COc1ccc(C(C)=O)cc1N1C(=O)C2C(C1=O)C1(c3ccccc3)C(=O)C2(c2ccccc2)C(c2ccc(C)cc2)=C1c1ccc(C)cc1 (stereo not given),1.04,0.933,1.01,0.824,0.923
N=c1c2ccccc2nnn1-c1cccc(C(F)(F)F)c1,0.988,0.714,1.02,0.785,0.87

SMILES,viability index [1],viability index [2],viability index [3],viability index [4],viability index [5]
Cc1ccc(CN2CCC(C(=O)Nc3ccc(-c4cc5ccccc5[nH]4)cc3)CC2)o1,0.00663,0.313,0.43,0.422,0.396
Cc1cc(C)c2nc(N3CCC(C(=O)NCCCN4CCC(N5CCCCC5)CC4)CC3)sc2c1,0.0166,0.204,0.455,0.477,0.352
CCCCCC(=O)N1c2ccccc2N=C2CC(c3ccc(OC)c(OC)c3)CC(O)=C2C1c1ccc(C(F)(F)F)cc1 (stereo not given),0.0365,0.0251,0.0919,0.219,0.429
Oc1ccc(Cl)cc1CNc1nc2ccccc2[nH]1,0.0751,0.545,0.822,0.891,0.736
O=C(Nc1ccc(N2CCCCC2)c(Cl)c1)c1ccc(Br)o1,0.673,0.726,0.762,0.787,0.978
COc1ccc(C=C2SC(=N)N(c3ccccc3OC)C2=O)cc1,0.642,0.916,0.942,0.769,0.923
c1ccc(C2=Nc3ccccc3N=C(c3ccccc3)c3ccccc32)cc1,0.0839,0.0541,0.0543,0.123,0.0909
CC(C)CCNCC(O)Cn1c2ccccc2c2ccccc21 (stereo not given),0.0507,0.0691,0.0706,0.193,0.0779
COc1ccc2sc(N(Cc3cccnc3)C(=O)c3ccc(C#N)cc3)nc2c1,1.05,0.773,0.995,0.934,1.16
Cc1ccc(Cn2c(N3CCC(C(=O)NCc4cccs4)CC3)nc3ccccc32)cc1,0.593,0.289,0.545,0.544,0.308
Cc1cc(N2CCN(C3CCCC3)CC2)n2c(nc3ccccc32)c1C#N,0.833,0.875,1.15,1.02,1
Cc1cccc(Nc2nc(N)c3ccccc3n2)c1,0.0785,0.635,0.948,0.854,0.692
Cn1c(C(=O)c2cccc3ccccc23)nc2ccccc21,0.681,0.95,1.14,1.01,0.74
c1ccc2c(NCCc3c[nH]c4ccccc34)c3ccccc3nc2c1,0.145,0.22,0.609,0.687,0.675
CCOc1cc2c(cc1OCC)C(c1cc(OC)c(O)cc1Cl)NCC2 (stereo not given),0.0243,0.0957,0.513,0.723,0.626
COc1ccc2nc(C)cc(Nc3ccccc3O)c2c1,0.139,0.625,1.04,1.09,0.912
CC(C)(C)C(=O)Nc1ccc(C(=O)Nc2cccc(-c3nc4ccccc4[nH]3)c2)cc1,0.111,0.592,0.694,0.833,0.604
CC(NCc1ccccc1)c1cc(Cl)ccc1O (stereo not given),0.0221,0.121,0.44,0.574,0.923
FC(F)(F)c1cccc(Nc2nc(-c3ccccc3)nc3ncccc23)c1,1.17,1.08,1.33,1.09,1.15
CN(C)c1ccc(N=Cc2ccc(N3CCOCC3)cc2)cc1,0.955,0.834,0.927,1.01,0.896
